DT40 TDP1 CPT: growth inhibition of DT40 Tdp1-/-;hTDP1 cells with camptothecin (screen for TDP1 inhibitors); 420,000 compounds, 12% hits; chicken DT40 Tdp1-/-;hTDP1 cells + 20 nM CPT, ATP luminescence, 48 h; Potency, µM (titrated, usually from 46.2 µM), without a hit: at the top dose activity change, negative = growth inhibition, most hits filed as inhibitors; note: potency is the fitted concentration of half-maximal effect; nearly all actives have a fitted effect of over 55% in size
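Chicken DT40 Tdp1-/- cells stably complemented with human TDP1 were seeded at 400 cells/well in medium containing 20 nM camptothecin, exposed to pin-transferred compounds, and grown at 37 °C for at least 48 hr. Viability was read as ATP luminescence.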
DT40 TDP1 no CPT: qHTS for Inhibitors of human tyrosyl-DNA phosphodiesterase 1 (TDP1): qHTS in cells in absence of CPT; DT40 Tdp1-/- hTDP1 cells, no CPT, ATP luminescence, 48 h; AID 686978, 2013; Potency, µM (highest dose often 46.2 µM), for the others: top-dose activity change, negative = growth inhibition, usual class: inhibitors; 420,000 compounds, 15% hits; note: potency is the fitted concentration of half-maximal effect; nearly all actives have a fitted effect of over 55% in size
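A cellular qHTS used chicken DT40 cells lacking endogenous Tdp1 but carrying stably transfected human TDP1. Compounds were applied without camptothecin, and cell growth kinetics were judged by ATP-dependent luminescence after ≥48 hr.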
HT1080NT lethal: kills 2HG-producing HT-1080-NT fibrosarcoma cells | HT-1080-NT fibrosarcoma viability, CellTiter-Glo ATP luminescence, 48 h | Potency, µM (highest dose often 46.1 µM), for inactives: at the top dose activity, negative = less viability, most hits filed as cytotoxic | 360,000 compounds, 1.6% hits | AID 686970;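 note: NT is the 2HG producing partner of a matched IDH1 knockdown line; potency is the fitted concentration of half-maximal effect; 0% = DMSO-treated cells and -100% = media-only wells without cells; nearly all actives have a fitted effect of over 55% in size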
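Compounds were tested in concentration-response format on HT-1080-NT cells for 48 hours at 37 degrees C. Cell viability came from CellTiter-Glo luminescence; curves were classified by r2, response magnitude and activity.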
HT1080 IDH1KD tx: HT-1080 IDH1 knockdown cell toxicity (counter line); Potency, µM (doses to about 46.1 µM), for inactives: top-dose activity, negative = toxicity, usual class: cytotoxic; 360,000 compounds, 2% hits; HT-1080 IDH1 knockdown viability, ATP luminescence, 48 h;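 note: potency is the fitted concentration of half-maximal effect; 0% = DMSO wells and -100% = cell-free medium wells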
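In this qHTS, HT-1080 cells depleted of IDH1 are exposed for 48 h at 37 °C to compound titrations. Toxicity is scored from CellTiter-Glo luminescence, with DMSO as full viability and medium alone as none.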
IL-1B inflam inh: inhibitors of inflammasome signaling (IL-1 beta secretion). THP-1 LPS/ATP IL-1B secretion, AlphaLISA, 16 h; hits give low values. activity change, % at 57.5 µM. 360,000 compounds, 4.7% hits. AID 743279; in the data active = activity change below about -50%; inconclusive = mostly about -30% to -49%
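Secreted IL-1B measured by AlphaLISA bead assay after 16 h compound exposure of THP-1 cells; compounds (final up to 57.5 uM) added 1 h before LPS (250 ng/mL) and ATP (1.25 mM) stimulation; lower signal means less secretion.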
Active calls of the source: *; ? = inconclusive; . = no result shown; ! = not active in a repeat; [ ] = remark or other dose. In the library only some 19% were active in any assay of this set; here they are far more common. Unless noted, calls come from the whole dose curve; as a rule, active = well fitted curve in the direction sought with a large enough effect; inconclusive = small, poorly fitted or top-dose-only effect, or another doubt; inactive = no such curve, though single readings can be large; an effect the other way counts as inactive or inconclusive. Unless noted, % is set by controls: 0 for no effect and ±100 for the full control effect.

SMILES	DT40 TDP1 CPT	DT40 TDP1 no CPT	HT1080NT lethal	HT1080 IDH1KD tx	IL-1B inflam inh
C#CCNC(=O)C1=C[C@H](C(C)(C)C)C[C@H](OCCCCO)O1	-24%	-26%	0%	0%	22
CCc1ccc(CCOc2ccc(CC3SC(=O)NC3=O)cc2)nc1 (centres undefined)	21µM*!	?	4%	-11%	62
COc1cc(OC)cc(-c2nc(-c3ccccc3OC)no2)c1	?	?	14%	0%	-18
Cc1cccc(C(=O)NNC(=O)CSc2nnc(C3CC3)n2C)c1	18%	17%	-2%	15%	-11
CCn1c(CCNC(=O)c2ccc(Cl)c(Cl)c2)nnc1SCCOc1ccc(OC)cc1	?	?	?	?	-17
CCOc1ccc(C(=O)NC(=S)Nc2ncccc2C)cc1[N+](=O)[O-]	?	?	3%	2%	31
CCCCCC1=NN2C(=O)CC(=O)N=C2S1	-18%	15%	12%	2%	33
N=C(N)c1ccc(N=Nc2c(O)ccc3c2[nH]c2ccccc23)cc1	21µM*	7.3µM*	-8%	-21%	-97*
Cc1cccc(OCCNc2nc3c(c(=O)n(C)c(=O)n3C)n2C)c1	16µM*	16µM*	9%	12%	-1
O=C(CN1C(=O)C(=O)c2ccccc21)c1ccc(Cl)cc1	5.8µM*	3.3µM*	1%	3%	6
CC(C)CCn1c(Sc2nc3ccccc3o2)nc2c1c(=O)[nH]c(=O)n2C	18µM*	16µM*	8%	1%	-105*
Cc1noc(C)c1S(=O)(=O)NC(=O)C1(C)CCN1C(=O)C1(c2ccc(Cl)cc2)CCC1 (centres undefined)	3%	-1%	-2%	7%	11
O=C(CNc1ccc2ccccc2c1)N/N=C/c1ccc([N+](=O)[O-])o1	15µM*	21µM*	?	?	-9
COc1cc(-c2c(OC)cccc2OC)cc2c1OCCN(Cc1cn[nH]c1-c1ccc(Cl)cc1)C2	-2%	-24%	.	.	.
CCOC(=O)C1(CC2CCCCO2)CCN(Cc2cn[nH]c2-c2cccc(F)c2)CC1 (centres undefined)	16µM*	10µM*	1%	-1%	22
Cc1ccc(O)c(C(=O)CC(=O)c2ccccc2Cl)c1	2.3µM*	4.6µM*	?	12µM*	0
CCc1ccc(NC(=O)Cn2c(=O)n(-c3ccc(OC)cc3)c(=O)c3ccc(C(=O)NCc4ccc(C)cc4)cc32)cc1	10µM*	7.3µM*	.	.	.
COc1cc(S(=O)(=O)N(Cc2cccnc2)Cc2cccc(OC)c2OC)ccc1-n1cnnn1	16µM*	?	-2%	-3%	-12
Cc1cc(C)n(-c2c(C)[nH]c3ccccc23)n1	-6%	-30%	-7%	-5%	?
COc1ccc(OC)c(/C=C/c2cc3ccccc3cn2)c1	5µM*	5µM*	.	.	.
CC1CC(C)(C)NC(=S)N1CCCC(=O)Nc1ccc(Br)cc1 (centres undefined)	?	?	-5%	?	-78*
Cc1ccc(S(=O)(=O)Nc2ccc3c(c2)C(=O)N([C@H](C)CO)C[C@H](C)[C@@H](CN(C)C(=O)Nc2ccc(C(F)(F)F)cc2)O3)cc1	?	?	-20%	-29%	?
Cc1cc([N+](=O)[O-])ccc1NC(=O)CSc1nncn1-c1ccccn1	?	?	-15%	-18%	32
CCOC(=O)C1C(=O)CC(C)(O)C(C(=O)OCC)C1c1cccs1 (centres undefined)	8%	0%	9%	8%	-1
CCCCc1nc2cc(C(=O)N3CCN(c4nc(C)cnc4C)CC3)ccc2o1	?	?	-10%	-8%	-27
SMILES	DT40 TDP1 CPT	DT40 TDP1 no CPT	HT1080NT lethal	HT1080 IDH1KD tx	IL-1B inflam inh
COc1ccc(CC(N)c2csc(Nc3nncc4ccccc34)n2)cc1 (centres undefined)	?	18µM*	?	?	0
O=C(Nc1ccc(OCc2ccccc2)cc1)c1ccccc1	19%	-1%	11%	11%	-16
O=C(Nc1cc(=O)[nH]c(=O)[nH]1)c1cccc(C(F)(F)F)c1	-21%	-4%	-10%	-9%	14
CCOC(=O)[C@@H]1[C@H]2COc3ccccc3[C@H]2N2C(=O)N(c3ccc(F)cc3)C(=O)[C@]12C	-22%	-17%	-3%	-4%	-8
O=C(O)c1cccc(CSc2n[nH]c(-c3ccc(Cl)cc3Cl)n2)c1	0%	-17%	-5%	-17%	28
CC(Nc1nc(-c2cccc(Br)c2)cs1)c1nc2cc(Cl)c(N3CCCCC3)cc2n1CCOCCO (centres undefined)	?	?	?	?	-55*
O=C(c1ccc2c(=O)n(Cc3ccco3)c(=S)[nH]c2c1)N1CCN(Cc2ccc3c(c2)OCO3)CC1	14µM*	11µM*	-10%	-11%	.
CCCc1cc(-c2nc(N)ncc2-c2ccc3c(c2)OCCCO3)c(O)cc1OC	?	26µM*	-25%	?	?
Cc1ccc(NC(=O)c2cc3c(=O)n(Cc4cccnc4)ccc3nc2C)cc1F	-12%	-19%	.	.	.
CCC(C)N(CCNC(=O)CC1Oc2ccccc2NC1=O)C1CCCCC1 (centres undefined)	0%	-19%	-10%	1%	0
C=CCc1c(OC)ccc2ccc(=O)oc12	1%	-6%	-4%	8%	-5
Cc1ccc2c(c1)N(CC(=O)NC1CCCCCC1)C(=O)c1cccnc1O2	-12%	-5%	-1%	-2%	24
C/C(=N\NC(=O)C(=O)Nc1ccc(C)c(Cl)c1)c1ccncc1	1.6µM*	2.3µM*	25%	22%	-4
O=C(OC1CCOC1=O)c1ccc(CO)cc1 (centres undefined)	-16%	1%	6%	0%	19
CC(C)(CNC(=O)c1cnn(-c2ncc3c(n2)-c2ccccc2CCC3)c1C1CC1)N1CCOCC1	-2%[9.04 µM]	-5%	.	.	.
CCCOc1cccc(C(=O)NCCNC(=O)c2ccco2)c1	0%	-27%	10%	3%	30
CCN(C(=O)CSc1nc2ccccc2o1)c1c(N)n(Cc2ccccc2)c(=O)[nH]c1=O	4%	1%	1%	-1%	-15
N#CCNC1CC(=O)N(c2ccc(F)cc2)C1=O (centres undefined)	4.6µM*	?	2%	7%	-15
CC(C)c1ccc(OCC(=O)NNC(=S)NC(=O)c2ccco2)c(Br)c1	?	?	-11%	-10%	117
Cn1c(=O)[nH]c(=O)c2c1nc(N(CCO)Cc1ccccc1)n2CCCc1ccccc1	26µM*	?	-10%	-24%	-8
